Among the data in PubChem BioAssay are composite z-score and z-score values, retold here.

The test system of test [1] is Plasmodium falciparum Sir2 (PF13_0152, Sir2A). Nature of the test: pfSir2 binders on small-molecule microarrays, primary screen, biochemical, small-molecule microarray, 635 nm fluorescence (AID 1098).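 Also: score merges spot fluorescence intensity with its signal-to-noise ratio.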 Particulars: small-molecule microarray binding, fluorescence 635 nm; higher = more signal.
A short description of test [2]: small-molecule microarray binders of probe aDKK1, primary screen, biochemical, biotinylated probe, 635/667 nm fluorescence (AID 1099).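 Also: score merges 667nm spot fluorescence with signal to noise across triplicate slides; reference of the scale not given here.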 Particulars: higher = more signal.
Test [3] is described as follows: small-molecule microarray binders of probe aCHRDL2, primary screen, biochemical, biotinylated probe, 635/667 nm fluorescence (AID 1100). Conditions: higher = more signal.
Test [4] is described as follows: splicing luciferase reporter signal modulators, primary screen, spliceosome inhibition project, cell-based, HEK293, splice +/- reporter (AID 1101).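 Also: HEK293 cells carrying a splicing-competent luciferase reporter gene; test concentration not given here.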 Particulars: luminescence, 24 h, higher = more signal, called active from +8 up or from −8 down. For orientation: A reporter such as luciferase makes a cellular process visible.
The target of test [5] is Fibroblast growth factor 10 (Homo sapiens) (UniProt O15520). Nature of the test: FGF10 binders on small-molecule microarrays, primary screen, biochemical, small-molecule microarray, 635 nm fluorescence (AID 1102). Particulars: FGF10 binding, fluorescence 635 nm, higher = more signal.
Chain of Fibroblast growth factor 10 (Homo sapiens) (O15520 whole entry, looked up): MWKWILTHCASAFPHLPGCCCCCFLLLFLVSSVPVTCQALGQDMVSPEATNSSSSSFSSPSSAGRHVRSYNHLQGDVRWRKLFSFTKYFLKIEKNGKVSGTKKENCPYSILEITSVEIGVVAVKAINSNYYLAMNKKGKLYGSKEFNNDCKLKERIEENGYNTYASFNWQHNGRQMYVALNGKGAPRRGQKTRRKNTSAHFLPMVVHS
Test [6] concerns glycogen synthase kinase-3 (GSK3A per assay name; protocol says GSK3B). Put plainly: GSK3 binders on small-molecule microarrays, primary screen, biochemical, small-molecule microarray, 635 nm fluorescence, GSK3A (AID 1103). Also: the record names both GSK3A and GSK3B. Particulars: small-molecule microarray binding, fluorescence 635 nm; higher = more signal.
For test [7], the target named is Epidermal growth factor receptor (Homo sapiens) (UniProt P00533). Put plainly: EGFR binders on small-molecule microarrays, primary screen, biochemical, small-molecule microarray, 635 nm fluorescence (AID 1104).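 Also: score merges 667 nm emission intensity with spot signal to noise over triplicate slides.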 Conditions: EGFR binding, higher = more signal.
Chain of Epidermal growth factor receptor (Homo sapiens) (P00533 whole entry, looked up): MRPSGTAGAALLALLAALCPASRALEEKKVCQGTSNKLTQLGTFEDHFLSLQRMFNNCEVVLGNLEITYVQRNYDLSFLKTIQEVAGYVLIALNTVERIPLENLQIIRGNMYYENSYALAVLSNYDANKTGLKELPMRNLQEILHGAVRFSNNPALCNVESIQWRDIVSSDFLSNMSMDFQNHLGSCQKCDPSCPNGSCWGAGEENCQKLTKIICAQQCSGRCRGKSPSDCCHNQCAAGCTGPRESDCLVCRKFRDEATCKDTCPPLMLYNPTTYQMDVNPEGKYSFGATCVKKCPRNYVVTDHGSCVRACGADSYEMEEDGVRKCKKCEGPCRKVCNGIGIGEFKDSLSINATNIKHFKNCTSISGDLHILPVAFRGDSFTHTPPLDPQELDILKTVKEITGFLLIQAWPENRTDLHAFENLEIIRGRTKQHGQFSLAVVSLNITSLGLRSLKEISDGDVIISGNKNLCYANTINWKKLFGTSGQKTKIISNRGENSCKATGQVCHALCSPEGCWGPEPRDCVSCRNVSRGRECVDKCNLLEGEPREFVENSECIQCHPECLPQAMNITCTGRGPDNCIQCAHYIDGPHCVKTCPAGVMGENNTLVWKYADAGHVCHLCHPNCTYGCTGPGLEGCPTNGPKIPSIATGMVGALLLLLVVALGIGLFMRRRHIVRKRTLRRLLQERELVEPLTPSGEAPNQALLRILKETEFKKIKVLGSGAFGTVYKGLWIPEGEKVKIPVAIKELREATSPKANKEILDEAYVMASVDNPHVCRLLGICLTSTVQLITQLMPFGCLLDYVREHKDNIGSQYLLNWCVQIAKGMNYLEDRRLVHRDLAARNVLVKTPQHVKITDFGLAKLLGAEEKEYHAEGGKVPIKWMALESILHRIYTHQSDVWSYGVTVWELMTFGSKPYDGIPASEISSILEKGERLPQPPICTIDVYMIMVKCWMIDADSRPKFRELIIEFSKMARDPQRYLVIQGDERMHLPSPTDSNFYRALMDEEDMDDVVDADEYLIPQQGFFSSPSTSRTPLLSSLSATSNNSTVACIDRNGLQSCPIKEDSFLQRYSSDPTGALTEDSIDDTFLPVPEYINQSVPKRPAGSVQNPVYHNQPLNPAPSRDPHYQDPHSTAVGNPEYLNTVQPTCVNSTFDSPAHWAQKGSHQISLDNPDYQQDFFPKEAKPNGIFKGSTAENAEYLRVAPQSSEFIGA
The target of test [8] is Follistatin-related protein 3 (Homo sapiens) (UniProt O95633). Put plainly: FSTL3 binders on small-molecule microarrays, primary screen, biochemical, small-molecule microarray, 635 nm fluorescence (AID 1105).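 Also: score merges emission near 667 nm and signal to noise per printed spot across three slides.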 Particulars: FSTL3 binding, higher = more signal.
Chain of Follistatin-related protein 3 (Homo sapiens) (O95633 whole entry, looked up): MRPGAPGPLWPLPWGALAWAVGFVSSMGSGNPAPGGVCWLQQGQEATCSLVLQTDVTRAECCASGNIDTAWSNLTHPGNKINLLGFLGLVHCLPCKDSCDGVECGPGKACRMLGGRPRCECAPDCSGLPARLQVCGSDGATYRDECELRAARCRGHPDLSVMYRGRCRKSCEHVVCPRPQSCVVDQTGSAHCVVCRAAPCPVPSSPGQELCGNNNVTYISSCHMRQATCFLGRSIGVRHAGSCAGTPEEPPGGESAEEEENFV
The target in test [9] is Dickkopf-related protein 1 (Homo sapiens) (UniProt O94907). Nature of the test: DKK1 binders on small-molecule microarrays, primary screen, biochemical, small-molecule microarray, 635 nm fluorescence scan (AID 1106).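 Also: score merges emission near 667 nm with signal to noise over three replicate slides.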 Particulars: DKK1 binding, higher = more signal.
Chain of Dickkopf-related protein 1 (Homo sapiens) (O94907 whole entry, looked up): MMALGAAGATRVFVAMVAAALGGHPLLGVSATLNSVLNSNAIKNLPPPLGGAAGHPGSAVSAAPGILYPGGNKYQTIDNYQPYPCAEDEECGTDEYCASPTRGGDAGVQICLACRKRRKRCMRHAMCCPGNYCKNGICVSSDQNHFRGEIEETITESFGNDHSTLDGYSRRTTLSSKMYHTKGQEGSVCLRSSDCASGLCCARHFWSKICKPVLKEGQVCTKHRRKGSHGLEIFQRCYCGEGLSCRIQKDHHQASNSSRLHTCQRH
Test [10] deals with Inhibin beta A chain (activin A). Nature of the test: INHBA (activin A) binders on microarrays, primary screen, biochemical, small-molecule microarray, 635 nm fluorescence scan (AID 1107).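 Also: mouse activin A protein probed at 4.33 µg/mL on printed slides; score merges bound-protein fluorescence near 667 nm with spot signal-to-noise.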 Particulars: small-molecule microarray binding, higher = more signal.

Each structure is given as a SMILES string. Activity calls are given as the source filed them.

Regarding `COc1ccc([Si](C)(C)[C@@H]2[C@@H](CC(=O)N3CCC[C@H]3CO)O[C@]3(C(=O)N(c4ccccc4)c4ccccc43)[C@H]2C)cc1`, the composite z-score in test [1] was 0.977; in [2], 0.0231; in [3] it was -0.169; in test [5], 0.613; in test [6] it was 1.23; in test [7], 0.501. Also, the composite z-score in test [8] came to 1.4; in [9] it was 0.85; in test [10] it was 0.748. In test [4], the z-score was -2.29 (inactive).
As for `C=C(C(=O)CC[C@@H](OC(=O)c1cccnc1)c1ccccc1OCCO)C(C)C`, the composite z-score in [1] was 0.0757; in [2] it was -0.181; in [3] it was 0.0623; in test [5], 0.969; in [6], 0.342; in [7] it was 0.029. Further, the composite z-score in test [8] worked out at 0.401; in test [9], 0.063; in [10] it was 1.34. Besides, the z-score in [4] was 1.34 (inactive).
Take `O=C(NCCN1CCOCC1)[C@@H]1c2ccccc2C(=O)N(C2CCCCC2)[C@H]1c1ccc(CO)cc1`: the composite z-score in test [1] was 1.06; in [2], 0.484; in test [3], 0.92; in [5] it was -0.534; in [6], -0.362; in test [7], -1.03. In addition, the composite z-score was -0.942 in test [8], -0.809 in test [9] and 0.891 in test [10]. In addition, the z-score in [4] is 0.261 (inactive).
Turning to `COC(=O)c1c(CC[C@@H](CO)NC(=O)NCCn2cc(C3(O)CCCC3)nn2)oc(C(C)=O)c1C(=O)OC`, the composite z-score in test [1] is 0.546; in test [2] it was -0.147; in test [3], -0.26; in test [5] it was -0.0339; in test [6] it was -0.0275; in test [7], 0.218. The composite z-score in test [8] was -0.234; in [9] it was 0.0587; in test [10], 0.129. For the same molecule, in test [4], the z-score was -0.152 (inactive).
Take `[N-]=[N+]=Nc1ccccc1[C@H]1OC(c2ccc(OCCCO)cc2)=N[C@@]1(CCS(=O)(=O)c1ccccc1)C(N)=O`: the composite z-score is 1.53 in test [1]; 1.01 in [2]; 1.37 in test [3]; 1.12 in test [5]; 0.915 in test [6]; -0.541 in [7]. The composite z-score in test [8] was -0.0805; in test [9], 0.0979; in [10], 1.26. Also, the z-score in test [4] is -1.36 (inactive).
On to `CN1C(=O)C2C=CC(C(O)C#Cc3ccccc3)N(N3CCCCC3)C2C1=O` (stereo not given), for which the composite z-score in test [1] came out at 1.68; in [2], 1.01; in test [3], 1.09; in test [5] it was 0.945; in test [6] it was 0.216; in test [7], 0.568. Further, the composite z-score in test [8] was found to be 0.731; in test [9], 0.0369; in test [10], 1.18. In test [4], the z-score is 0.762 (inactive).
On to `COc1cc2c(cc1OC)CN(C(=O)[C@H]1[C@@H]3C(=O)O[C@@H](c4ccccc4)[C@@H](c4ccccc4)N3[C@@H](c3ccc(O)cc3)[C@]13C(=O)Nc1ccccc13)CC2`, for which the composite z-score was 1.23 in test [1]; -0.0009 in test [2]; -0.123 in [3]; 0.708 in test [5]; 0.691 in test [6]; -0.0502 in test [7]. In addition, the composite z-score in test [8] is -0.276; in test [9], -0.198; in test [10] it was -0.188. For the same molecule, in test [4], the z-score is -0.0299 (inactive).
Regarding `C=C[C@H](CO[Si](CC)(CC)CC)N(Cc1ccc(OC(C)=O)c(OC)c1)S(=O)(=O)c1ccc(Br)cc1`, the composite z-score in test [1] is 0.609; in test [2] it was 0.964; in test [3], 0.471; in [5], 0.365; in test [6], 0.443; in test [7], 0.275. The composite z-score is 0.465 in test [8], 0.0558 in test [9] and 1.1 in test [10]. Further, the z-score in test [4] is -0.0534 (inactive).
As to `O=C1C[C@@](C(=O)NCCN2CCOCC2)(c2ccc([N+](=O)[O-])cc2)[C@@H](c2ccc(CO)cc2I)N1CC12CC3CC(CC(C3)C1)C2`, the composite z-score in test [1] is 1.29; in test [2], -0.174; in [3], 0.283; in test [5], 1.33; in test [6], 1.3; in test [7], 0.545. In addition, the composite z-score was 1.03 in test [8], 0.324 in test [9] and -0.0038 in test [10]. For the same molecule, in test [4], the z-score is -3.38 (inactive).
With `C=C(C)[C@@H]1CC=C(C(O)C2C=CC3C(=O)N(c4ccccc4)C(=O)C3N2Nc2ccccc2)CC1` (stereo not given in full), the composite z-score in [1] was 0.972; in [2] it was 1.06; in [3], 0.906; in test [5], 0.852; in [6], 1.32; in test [7], -0.747. The figures for the composite z-score in [8], in [9] and in test [10] were 1.15, 0.364 and 0.622, respectively. The z-score in test [4] is 0.0541 (inactive).
For `C=CCC(OC(C)=O)[C@@H]1[C@@H](N(Cc2cc3ccccc3o2)C(=O)c2cccc3ccccc23)c2cc(OCCCO)ccc2N1C(=O)c1ccc(-c2ccccc2)cc1` (stereo not given in full), the composite z-score is -0.424 in test [1]; 0.365 in test [2]; 0.531 in [3]; 0.0822 in test [5]; -0.34 in [6]; -0.0077 in test [7]. Further, the composite z-score was 0.176 in test [8], -0.0541 in [9] and 0.971 in test [10]. For the same molecule, the z-score in test [4] is -1.82 (inactive).
With `CCOC(=O)C[C@H]1[C@H](OC(=O)c2ccc(C(=O)c3ccccc3)cc2)[C@@H](NC(=O)c2ccccc2)c2cc(OCCCO)ccc2N1C(=O)Cc1ccc(OC)cc1`, the composite z-score in test [1] is -0.0032; in [2], 0.234; in test [3], 0.586; in [5], 0.131; in test [6], 0.0916; in test [7] it was 0.285. The composite z-score in test [8] was 0.0514; in test [9] it was -0.0269; in test [10], 0.811. In test [4], the z-score is 0.0989 (inactive).
With `COCCOC(=O)N1C(=O)[C@@]2(c3cc(C#CCC(C(=O)OC)C(=O)OC)ccc31)[C@H](c1ccccc1OCCO)N1[C@H](c3ccccc3)[C@H](c3ccccc3)OC(=O)[C@H]1[C@@H]2C(=O)NC[C@H](O)c1ccccc1`, the composite z-score in [1] worked out at 1.36; in test [2], 0.877; in test [3], 0.326; in test [5], 1.05; in test [6], 1.29; in [7] it was 1.17. Moreover, the composite z-score in test [8] came out at 1.23; in test [9], 0.66; in test [10], 0.619. For the same molecule, the z-score in test [4] was 3.84 (inactive).
Take `C=C[C@H](C)[C@@H](OC(=O)Nc1ccc(OC)cc1)c1ccc(O)c2ccccc12`: the composite z-score in test [1] is 0.408; in test [2], -0.398; in test [3], -0.083; in test [5], -0.117; in test [6], -0.177; in test [7], -0.568. Further, the composite z-score in test [8] is 0.386; in test [9], 0.209; in test [10] it was 0.722. For the same molecule, in test [4], the z-score is 2.41 (inactive).
With `C=CCNC(=O)[C@H]1[C@@H]2C(=O)O[C@@H](c3ccccc3)[C@@H](c3ccccc3)N2[C@@H](c2ccccc2OCCO)[C@]12C(=O)Nc1ccc(C#CCCO)cc12`, the composite z-score was 0.932 in [1]; -0.0856 in test [2]; 0.784 in test [3]; 1.66 in test [5]; -1.03 in test [6]; -0.281 in [7]. Also, the composite z-score in test [8] amounted to 0.229; in test [9] it was 1.97; in test [10] it was 0.479. Moreover, the z-score in test [4] was -0.411 (inactive).
Turning to `CC1(C)[C@@H]2CC(C(O)C3C=CC4C(=O)N(c5ccccc5)C(=O)C4N3Nc3ccc([N+](=O)[O-])cc3)=C[C@H]1C2` (stereo not given in full), the composite z-score came out at 0.966 in [1]; 0.217 in test [2]; 0.648 in test [3]; 1.11 in test [5]; 1.34 in test [6]; 0.604 in [7]. Besides, the composite z-score was 1.38 in test [8], -0.104 in test [9] and 0.482 in test [10]. In test [4], the z-score is -0.547 (inactive).
